# The whole screen tested about 5,500 compounds, of which about 2,000 (36%) were called active. About 18% were inconclusive and are not listed. The list shows a part of the results. A number with no mark means an inactive call. Cut-off read from the data, not from the text of the source: active = normalized growth mostly below about 0.91 (no sharp cut-off); inconclusive = no clear call, values can overlap the other calls; inactive = mostly above about 0.92.
# Experiment: chemical genetic growth profiling, strain panel (AID 1159580);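 note: tested at 20 µM; growth read once vehicle control cultures reached saturation at 30 °C; 1 = growth at the plate median or of vehicle wells; lower values mean less growth of the strain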
# Details: growth OD
smiles,measurement,setting,value
CCC(C)(C)C(=O)O[C@H]1C[C@@H](C)C=C2C=C[C@H](C)[C@H](CC[C@@H]3C[C@@H](O)CC(=O)O3)[C@H]21,normalized growth,"S. cerevisiae deletion strains, locus YJR075W, strain HOC1, hits give low values",1
same,normalized growth,"S. cerevisiae deletion strains, locus YKL009W, strain mrt4, hits give low values",0.93
same,normalized growth,"S. cerevisiae deletion strains, locus YKL068W, hits give low values",1.03
same,normalized growth,"S. cerevisiae deletion strains, locus YKL085W, strain MDH1 (second series), hits give low values",1.02
same,normalized growth,"S. cerevisiae deletion strains, locus YKL085W, strain MDH1, hits give low values",1.02
same,normalized growth,"S. cerevisiae deletion strains, locus YKL160W, strain elf1, hits give low values",0.949
same,normalized growth,"S. cerevisiae deletion strains, locus YKL190W, strain CNB1, hits give low values",1.01
same,normalized growth,"S. cerevisiae deletion strains, locus YKR001C, strain vps1, hits give low values",1.01
same,normalized growth,"S. cerevisiae deletion strains, locus YKR026C, strain gcn3, hits give low values",1.01
same,normalized growth,"S. cerevisiae deletion strains, locus YKR091W, strain srl3, hits give low values",1.02
same,normalized growth,"S. cerevisiae deletion strains, locus YLL001W, strain dnm1, hits give low values",1
same,normalized growth,"S. cerevisiae deletion strains, locus YLL026W, hits give low values",0.981
same,normalized growth,"S. cerevisiae deletion strains, locus YLL041C, strain sdh2, hits give low values",1.01
same,normalized growth,"S. cerevisiae deletion strains, locus YLR027C, strain aat2, hits give low values",0.976
same,normalized growth,"S. cerevisiae deletion strains, locus YLR039C, strain RIC1, hits give low values",1.1
same,normalized growth,"S. cerevisiae deletion strains, locus YLR058C, strain SHM2, hits give low values",1.02
same,normalized growth,"S. cerevisiae deletion strains, locus YLR102C, strain apc9, hits give low values",1.04
same,normalized growth,"S. cerevisiae deletion strains, locus YLR113W, strain HOG1, hits give low values",1.04
same,normalized growth,"S. cerevisiae deletion strains, locus YLR221C, strain rsa3, hits give low values",0.909
same,normalized growth,"S. cerevisiae deletion strains, locus YLR258W, strain gsy2, hits give low values",0.927
same,normalized growth,"S. cerevisiae deletion strains, locus YLR262C, strain YPT6 (second series), hits give low values",1.05
same,normalized growth,"S. cerevisiae deletion strains, locus YLR262C, strain YPT6, hits give low values",0.58
same,normalized growth,"S. cerevisiae deletion strains, locus YLR268W, strain sec22, hits give low values",0.993
same,normalized growth,"S. cerevisiae deletion strains, locus YLR320W, strain mms22, hits give low values",0.855 (active)
same,normalized growth,"S. cerevisiae deletion strains, locus YLR330W, strain CHS5, hits give low values",1
same,normalized growth,"S. cerevisiae deletion strains, locus YLR342W, strain FKS1 (second series), hits give low values",1.01
same,normalized growth,"S. cerevisiae deletion strains, locus YLR342W, strain FKS1, hits give low values",1
same,normalized growth,"S. cerevisiae deletion strains, locus YLR357W, strain rsc2, hits give low values",1.01
same,normalized growth,"S. cerevisiae deletion strains, locus YLR370C, strain arc18, hits give low values",1.01
same,normalized growth,"S. cerevisiae deletion strains, locus YLR371W, strain rom2, hits give low values",1.04
same,normalized growth,"S. cerevisiae deletion strains, locus YLR384C, strain iki3, hits give low values",0.978
same,normalized growth,"S. cerevisiae deletion strains, locus YLR418C, strain cdc73, hits give low values",0.856
same,normalized growth,"S. cerevisiae deletion strains, locus YML016C, strain PPZ1, hits give low values",1.02
same,normalized growth,"S. cerevisiae deletion strains, locus YML032C, strain rad52, hits give low values",1.02
same,normalized growth,"S. cerevisiae deletion strains, locus YML120C, strain ndi1, hits give low values",0.987
same,normalized growth,"S. cerevisiae deletion strains, locus YML124C, strain tub3, hits give low values",1.04
same,normalized growth,"S. cerevisiae deletion strains, locus YMR058W, strain fet3, hits give low values",0.977
same,normalized growth,"S. cerevisiae deletion strains, locus YMR078C, strain ctf18, hits give low values",1.04
same,normalized growth,"S. cerevisiae deletion strains, locus YMR125W, strain sto1, hits give low values",0.97
same,normalized growth,"S. cerevisiae deletion strains, locus YMR129W, hits give low values",1.02
same,normalized growth,"S. cerevisiae deletion strains, locus YMR205C, strain PFK2, hits give low values",0.978
same,normalized growth,"S. cerevisiae deletion strains, locus YMR223W, strain ubp8, hits give low values",0.991
same,normalized growth,"S. cerevisiae deletion strains, locus YMR231W, strain pep5, hits give low values",1
same,normalized growth,"S. cerevisiae deletion strains, locus YMR263W, strain SAP30, hits give low values",0.99
same,normalized growth,"S. cerevisiae deletion strains, locus YMR307W, strain GAS1, hits give low values",0.554 (active)
same,normalized growth,"S. cerevisiae deletion strains, locus YNL067W, strain RPL9B, hits give low values",0.998
same,normalized growth,"S. cerevisiae deletion strains, locus YNL071W, strain lat1, hits give low values",0.834 (active)
same,normalized growth,"S. cerevisiae deletion strains, locus YNL128W, strain TEP1, hits give low values",0.979
same,normalized growth,"S. cerevisiae deletion strains, locus YNL153C, strain GIM3, hits give low values",0.986
same,normalized growth,"S. cerevisiae deletion strains, locus YNL183C, strain NPR1, hits give low values",0.897
same,normalized growth,"S. cerevisiae deletion strains, locus YNL209W, strain ssb2, hits give low values",0.88 (active)
same,normalized growth,"S. cerevisiae deletion strains, locus YNL233W, strain BNI4, hits give low values",0.947
same,normalized growth,"S. cerevisiae deletion strains, locus YNL248C, strain rpa49, hits give low values",0.932
same,normalized growth,"S. cerevisiae deletion strains, locus YNL250W, strain rad50, hits give low values",0.988
same,normalized growth,"S. cerevisiae deletion strains, locus YNL271C, strain bni1, hits give low values",1.01
same,normalized growth,"S. cerevisiae deletion strains, locus YNL298W, strain CLA4, hits give low values",1.03
same,normalized growth,"S. cerevisiae deletion strains, locus YNL307C, strain MCK1, hits give low values",0.942
same,normalized growth,"S. cerevisiae deletion strains, locus YNL322C, strain KRE1 (second series), hits give low values",1.07
same,normalized growth,"S. cerevisiae deletion strains, locus YNL322C, strain KRE1, hits give low values",1.01
same,normalized growth,"S. cerevisiae deletion strains, locus YNR049C, strain mso1, hits give low values",1.02
same,normalized growth,"S. cerevisiae deletion strains, locus YNR052C, strain pop2, hits give low values",0.911 (active)
same,normalized growth,"S. cerevisiae deletion strains, locus YOL006C, strain TOP1, hits give low values",0.909
same,normalized growth,"S. cerevisiae deletion strains, locus YOL012C, strain htz1",1.29
same,normalized growth,"S. cerevisiae deletion strains, locus YOL147C, strain pex11, hits give low values",1.04
same,normalized growth,"S. cerevisiae deletion strains, locus YOR001W, strain rrp6, hits give low values",1.01
same,normalized growth,"S. cerevisiae deletion strains, locus YOR061W, strain CKA2, hits give low values",1.01
same,normalized growth,"S. cerevisiae deletion strains, locus YOR069W, strain VPS5, hits give low values",0.998
same,normalized growth,"S. cerevisiae deletion strains, locus YOR070C, strain gyp1, hits give low values",0.845 (active)
same,normalized growth,"S. cerevisiae deletion strains, locus YOR080W, strain dia2, hits give low values",0.971
same,normalized growth,"S. cerevisiae deletion strains, locus YOR083W, strain WHI5, hits give low values",0.981
same,normalized growth,"S. cerevisiae deletion strains, locus YOR106W, strain vam3, hits give low values",0.931
same,normalized growth,"S. cerevisiae deletion strains, locus YOR136W, strain idh2, hits give low values",1.01
same,normalized growth,"S. cerevisiae deletion strains, locus YOR144C, strain elg1, hits give low values",1.03
same,normalized growth,"S. cerevisiae deletion strains, locus YOR184W, strain ser1, hits give low values",0.944
same,normalized growth,"S. cerevisiae deletion strains, locus YOR231W, strain MKK1, hits give low values",0.956
same,normalized growth,"S. cerevisiae deletion strains, locus YOR265W, strain rbl2, hits give low values",0.922 (active)
same,normalized growth,"S. cerevisiae deletion strains, locus YOR270C, strain vph1, hits give low values",0.57 (active)
same,normalized growth,"S. cerevisiae deletion strains, locus YOR290C, strain snf2, hits give low values",0.991
same,normalized growth,"S. cerevisiae deletion strains, locus YOR316C, strain cot1, hits give low values",1.03
same,normalized growth,"S. cerevisiae deletion strains, locus YPL051W, strain arl3, hits give low values",0.946
same,normalized growth,"S. cerevisiae deletion strains, locus YPL055C, strain LGE1, hits give low values",0.926
same,normalized growth,"S. cerevisiae deletion strains, locus YPL078C, strain atp4, hits give low values",0.983
same,normalized growth,"S. cerevisiae deletion strains, locus YPL106C, strain sse1, hits give low values",1.15 [resistant] (active)
same,normalized growth,"S. cerevisiae deletion strains, locus YPL240C, strain hsp82, hits give low values",0.997
same,normalized growth,"S. cerevisiae deletion strains, locus YPL241C, strain CIN2, hits give low values",1
same,normalized growth,"S. cerevisiae deletion strains, locus YPL256C, strain CLN2, hits give low values",1.02
same,normalized growth,"S. cerevisiae deletion strains, locus YPR119W, strain clb2, hits give low values",1.04
same,normalized growth,"S. cerevisiae deletion strains, locus YPR141C, strain kar3, hits give low values",1.02
same,normalized growth,"S. cerevisiae deletion strains, locus YPR163C, strain tif3, hits give low values",1.01
same,normalized growth,"S. cerevisiae deletion strains, locus YPR167C, strain met16, hits give low values",1.03
same,normalized growth,"S. cerevisiae deletion strains, strain wtn01, hits give low values",1.03
same,normalized growth,"S. cerevisiae strains, strain wild type, hits give low values",0.997
